This is part of a sample that, as a whole, favours compounds with a hit. Of some 83,000 tested, about 20% had one in any assay.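 96-well plates, one dose, 48 hours. Percent growth reported; active if below 10.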 Active and inactive are the calls of the source.

This assay deals with U251 CNS. The assay is described as follows: NCI-60 one-dose screen, 48 h (100 = growth as untreated, 0 = no growth, -100 = all killed). As to conditions: 10 µM. How it is done:
Growth inhibition of the U251 human tumor cell line is measured as a screen for anti-cancer activity. Cells are grown in 96 well plates and exposed to the test compound for 48 hours. Compounds are tested at a single concentration, which is 10^-5 M for most compounds. The reported endpoint is percent growth (GI% or GIPRCNT), where numbers from 0 - 100% represent growth inhibition, and numbers from -100% - 0 represent cell death. For example, a value of 40 represents 60% growth inhibition. A value of 0 means no net growth occurred over the course of the experiment. A value of -40 indicates 40% of cells at the beginning of the experiment died by the end of the experiment. A value of -100 means all cells are dead at the end of the experiment.
NCI-60 Human Tumor Cell Lines Screen was performed using the standard one-dose NCI protocol, which is described in more detail at https://dtp.cancer.gov/discovery_development/nci-60/default.htm.
Compounds with GIPRCNT values below 10 were considered active. Activity score was based on GIPRCNT using the following formula: […]
Score is 0 for GIPRCNT values of 100 or above, 50 for GIPRCNT values of 0, and 100 for GIPRCNT values of -100.
As for `CN1CCCN(Cc2ccc(C(=O)Nc3cccc(Nc4ccc5c(O)cccc5n4)c3)cc2C(F)(F)F)CC1`, the growth is -65.7% (active). For `C=C1CCC2C3(C)COC(c4ccccc4F)OC3CCC2(C)C1C/C=C1/C(=O)OCC1O` (stereo not given) the value was -95.4% (active).

On to `CC1(C)CC[C@]2(C(=O)NCCCNCCCCNCCCN)CC[C@]3(C)C(=CC[C@@H]4[C@@]5(C)Cc6c([nH]c7ccccc67)C(C)(C)[C@@H]5CC[C@]43C)[C@H]2C1`, for which the growth was 89.5% (inactive).

As to `O=C(N=Nc1c(O)[nH]c2ccc(Br)cc12)c1ccc2nc(-c3ccccc3)[nH]c2c1`, the growth was -95.2% (active). For `C=C(c1ccc(OC)c(N)c1)c1cc(C)nc2ccccc12` the value was 7.35% (active); for `O=C(NO)c1ccc(CNC(=O)[C@H]2Cc3c([nH]c4ccccc34)[C@H](c3ccc(Cl)cc3)N2)cc1`, -4.01% (active). `CN(CCO)c1oc(-c2ccccc2)nc1[P+](c1ccccc1)(c1ccccc1)c1ccccc1`: the growth is 15.3% (inactive). For the compound `O=C(CNc1nc(-c2ccccc2)cs1)Nc1cccc([N+](=O)[O-])c1`, the growth was -62.6% (active). In the case of `CC(C)C(=O)Nc1ccc(C(=O)NC(=S)Nc2ccc(C(=O)O)cc2)cc1` it was 104% (inactive).

For `O=C1N/C(=N\c2nccs2)S/C1=C\c1cccs1`, the growth was 29.5% (inactive). In the case of `COc1cccc(-c2ccc(/C=N/NC(=O)c3[nH]c4ccc(Br)cc4c3-c3ccccc3)o2)c1` it was 7.57% (active); in that of `O=c1[nH]n(C(=S)N/N=C/c2ccc(F)cc2)c(=O)c2ccccc12`, 25.6% (inactive). As to `O=C(c1ccc(Cl)cc1)C1[C@H](c2ccc(Br)cc2)[C@@H](c2ccccc2)NC12C(=O)Nc1ccc(Br)cc12` (stereo not given in full), the growth is -79.9% (active). In the case of `Cc1ccc(/C=C(\C#N)n2nnc3c(F)cccc32)cc1` it was -26.1% (active). For `O=C(Nc1ccc(OCC(=O)c2ccccc2)cc1)Nc1ccc(Cl)c(C(F)(F)F)c1` the value was 25.8% (inactive); for `COc1ccc2[nH]c(O)c(N=NC(=O)COc3ccc(NC(=O)Nc4ccc(Cl)cc4)cc3)c2c1`, -87.2% (active); for `CC1(c2ccccc2)NC(=O)N(CC(=O)Nc2ccc(C(=O)/C=C/c3ccccc3)cc2)C1=O` (stereo not given), -15.2% (active). For `O=C1NC(=NC23CC4CC(CC(C4)C2)C3)N/C1=C\c1ccc2ncsc2c1` the value was 10.2% (inactive); for `Cn1cc(-c2cc(N)n3nc(-c4c[nH]c5ccc(Br)cc45)cc3n2)c2cccnc21`, -83.9% (active). Regarding `S=c1nc(-c2ccccc2)cc(-c2cc3ccccc3nc2Cl)[nH]1`, the growth is 83.2% (inactive). For `Clc1ccc2c(N/N=C/c3c[nH]c4ccc(Br)cc34)ccnc2c1` the value was -25.6% (active). As to `O=C(CSc1nnc(-c2ccc3nc(-c4ccc(Cl)cc4)[nH]c3c2)o1)Nc1ccc(Br)cc1`, the growth is -63.9% (active). For the compound `C=CC(=O)Nc1ccc(C(=O)/C=C/c2ccc(N(C)CCF)cc2)c(O)c1`, the growth is -94.7% (active). With `COc1ccc(C=CC(=O)c2ccc(-n3c(C)nc4c(cnn4-c4ccccc4)c3=O)cc2)cc1`, the growth was 74.1% (inactive). In the case of `CC(=O)Nc1ccc(-c2cn(-c3cccc(C(=O)Nc4ccc(Cl)c(C(F)(F)F)c4)c3)nn2)cn1` it was -59.5% (active); in that of `Cc1ccc(C(C)C)cc1NC(=O)c1ccccc1O`, 41% (inactive); in that of `Cc1ccc(-c2cc(C(=O)N=Nc3c(O)[nH]c4ccccc34)c3ccccc3n2)cc1`, 27.2% (inactive). For `CN(C(=O)c1ccc(C(C)(C)C)cc1)c1sc2c(c1C#N)CCC(=O)C2` the value was -22.7% (active). For `Nc1nc2c(F)c(F)c(F)c(F)c2s1` the value was 96.5% (inactive).

As to `CC(=O)Nc1ccc(-c2cn(-c3cccc(C(=O)Nc4ccc(F)c(C(F)(F)F)c4)c3)nn2)cn1`, the growth was -47.8% (active). As for `CN1CCO/C1=C(/NC(=O)c1ccc(Cl)cc1)[P+](c1ccccc1)(c1ccccc1)c1ccccc1`, the growth was 84.1% (inactive). For the compound `CN1CCN(Cc2ccc(NC(=O)c3cncc(C#Cc4cnc5ccc(N[C@H]6CCOC6)nn45)c3)cc2C(F)(F)F)CC1`, the growth is -79.7% (active).

For `Cc1ccc(CSc2nc(-c3ccc(F)cc3)c(C#N)c(=O)[nH]2)cc1`, the growth was 96.6% (inactive). For `CCOP(=O)(OCC)O[C@H]1CC[C@]2(C)[C@H]3CC[C@@H]4[C@@H]([C@](C)(O)CCC=C(C)C)CC[C@@]4(C)[C@]3(C)CC[C@H]2C1(C)C` the value was 12.8% (inactive); for `Cc1cc(=O)oc2cc(OCCCCOc3ccc(/C=C/C(=O)Nc4cccc(Cl)c4)cc3)ccc12`, 56.8% (inactive). In the case of `O=c1oc2ccc(-c3ccc(F)cc3F)cc2c(=O)n1-c1ccc(F)cc1` it was 18% (inactive); in that of `COc1ccc2c(c1)N=C(C(=O)O)/C2=C/c1sc(Nc2ccc(O)cc2)nc1O`, 67.7% (inactive). In the case of `CCCCCc1ccc(S(=O)(=O)Nc2cc(-c3csc(N(C)C(C)=O)n3)ccc2N2CCN(C)CC2)cc1` it was 19.6% (inactive). As to `Nc1nc(Nc2ccc(Cl)cc2)n(Cc2cccc(Br)c2)n1`, the growth is -12.4% (active).

On to `O=C(CSc1ccc(-c2ccc(Cl)cc2)nn1)Nc1ccc(Cl)c(C(F)(F)F)c1`, for which the growth is 73.1% (inactive).

(Values after PubChem BioAssay (NCI).)
